Compounds without any hit were thinned out: in the full panel of roughly 83,000, 20% have a hit.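 Activity criterion: percent growth below 10, measured after cells in 96-well plates were exposed to a single compound concentration for 48 hours.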 Activity calls are given as the source filed them.
Key:
Assay in all cases: NCI-60 one-dose screen, 48 h (100 = growth as untreated, 0 = no growth, -100 = all killed)
T-47D breast = settings: 10 µM
BT-549 breast = settings: 10 µM unless noted
MDA-MB-435 melanoma = settings: 10 µM unless noted
SW-620 colon = settings: 10 µM unless noted
HCT-116 colon = settings: 10 µM unless noted
HCC-2998 colon = settings: 10 µM unless noted
KM12 colon = settings: 10 µM unless noted
MCF7 breast = settings: 10 µM unless noted

Measured: growth

C[C@@H](Oc1cc(-c2cnn(C3CC4(CNC4)C3)c2)cnc1N)c1c(Cl)ccc(F)c1Cl
inactive: T-47D breast 43.3% | BT-549 breast 80.3% | MDA-MB-435 melanoma 41% | SW-620 colon 23.8% | HCT-116 colon 16.7% | HCC-2998 colon 57.1%
active: KM12 colon -18.5%

O=C(NCc1ccc(F)cc1)C1CN(c2ccc(Cl)cc2)N(c2ccc(Cl)cc2)C1=O (centres undefined)
active: MDA-MB-435 melanoma -21.8%
inactive: T-47D breast 49.9% | BT-549 breast 61.2% | SW-620 colon 36.7% | HCT-116 colon 48.8% | HCC-2998 colon 84.6% | KM12 colon 33.2%

O=C1c2ccccc2-c2cn(Cc3ccccc3)c3cccc(c23)C1c1cccnc1 (centres undefined)
inactive: T-47D breast 43% | SW-620 colon 30.8% | MCF7 breast 12.4% | HCT-116 colon 27.9% | HCC-2998 colon 56.4% | KM12 colon 30.5%
active: MDA-MB-435 melanoma 6.45%

COc1ccc(NC(=O)COc2ccccc2)c(C(N)=O)c1
active: MDA-MB-435 melanoma -70%
inactive: BT-549 breast 55.9% | SW-620 colon 27.1% | MCF7 breast 23.8% | HCT-116 colon 25.9% | HCC-2998 colon 46.5% | KM12 colon 25.2%

NC1=NC(c2ccccc2OS(=O)(=O)c2ccc(Br)cc2)n2c(nc3ccccc32)N1 (centres undefined)
inactive: T-47D breast 81.2% | MDA-MB-435 melanoma 73.1% | SW-620 colon 96% | MCF7 breast 77.3% | KM12 colon 100%

O=C(CC(O)c1ccccc1)Nc1ccccn1 (centres undefined)
inactive: T-47D breast 94.1% | MDA-MB-435 melanoma 97.9% | MCF7 breast 103% | HCT-116 colon 97.6% | HCC-2998 colon 102% | KM12 colon 103%

C=C[C@H]1C[C@@H]2C[C@@H]3[C@H]4C/C=C\C(=O)NCCCC5NC(=O)C(=C(O)/C=C/[C@@H]4CC(=O)[C@H]3[C@@H]2[C@H]1C)C5=O (some centres undefined)
active: T-47D breast -53.5% | MDA-MB-435 melanoma -19.2% | SW-620 colon -58.2% | MCF7 breast -63.8% | HCC-2998 colon -30% | KM12 colon -17.4%

COc1cccc(OC)c1OC(=O)c1ccccc1
inactive: T-47D breast 104% | MDA-MB-435 melanoma 97.5% | SW-620 colon 102% | MCF7 breast 101% | HCT-116 colon 103% | HCC-2998 colon 94.3% | KM12 colon 109%

O=c1c2c(=NCCN3CCCC3)cc3c(=O)n(CCCN4CCOCC4)c(=O)c4ccc(c(O)n1CCCN1CCOCC1)c2c4-3
active: BT-549 breast -34.9% | MDA-MB-435 melanoma -87.9% | SW-620 colon -15.5% | MCF7 breast -17.7% | HCT-116 colon 0.411% | HCC-2998 colon -45.8% | KM12 colon -20.9%

CC(=O)OC[C@H](O)[C@@]1(O)CC[C@H]2[C@@H]3CCC4=CC(=O)CC[C@]4(C)[C@H]3[C@@H](O)C[C@@]21C
inactive: T-47D breast 113% | MDA-MB-435 melanoma 119% | SW-620 colon 102% | MCF7 breast 112% | HCT-116 colon 98.4% | HCC-2998 colon 103% | KM12 colon 105%

CN1CCN(C)c2cncc(Br)c2C1=O
active: MDA-MB-435 melanoma -81.7%
inactive: T-47D breast 101% | SW-620 colon 102% | MCF7 breast 105% | HCC-2998 colon 98% | KM12 colon 105%

Cc1ccc(S(=O)(=O)N2CCc3ccc(O)c4c3C2CCc2ccccc2-4)cc1 (centres undefined)
inactive: T-47D breast 94% | MDA-MB-435 melanoma 97.7% | SW-620 colon 102% | MCF7 breast 103% | HCT-116 colon 108% | HCC-2998 colon 104% | KM12 colon 95.2%

CCN1CCN(c2ccc(Nc3ncc4ccc5ncn(C(C)C)c5c4n3)nc2)CC1
active: BT-549 breast -24.7% | MDA-MB-435 melanoma 0.992% | SW-620 colon -7.47% | MCF7 breast -1.88% | HCT-116 colon 8.77% | HCC-2998 colon -4.57% | KM12 colon -16.9%

COc1ccc(/C=N/OCC(O)CNCc2ccccc2)cc1OC1CCCC1 (centres undefined)
inactive: BT-549 breast 90.9% | MDA-MB-435 melanoma 99.4% | SW-620 colon 103% | MCF7 breast 93.9% | HCT-116 colon 95.2% | HCC-2998 colon 110% | KM12 colon 104%

O=C(Nc1ccccc1O)c1ccc(NS(=O)(=O)c2cccc3cccnc23)cc1
inactive: BT-549 breast 55.6% | MDA-MB-435 melanoma 32.6% | SW-620 colon 30% | MCF7 breast 42.3% | HCT-116 colon 23.7% | HCC-2998 colon 57.3% | KM12 colon 74.8%

c1ccc2cc(-c3n(Cc4ccc5ccccc5n4)c4ccccc4[n+]3Cc3ccc4ccccc4n3)ccc2c1
active: BT-549 breast -5.25% | MDA-MB-435 melanoma -35.6% | SW-620 colon -9.76% | MCF7 breast -10.4% | HCT-116 colon 2.75% | HCC-2998 colon -52.7% | KM12 colon -80.8%

Cc1ccc(NS(=O)(=O)c2ccc(-c3cnc(C4CC4)o3)cc2)cc1
active: MDA-MB-435 melanoma -3.14%
inactive: BT-549 breast 40.4% | SW-620 colon 12.4% | MCF7 breast 15.6% | HCT-116 colon 11.8% | HCC-2998 colon 69.2% | KM12 colon 20.5%

COc1cc(/C=N/NC(=O)c2cnn3c2NC(c2ccccc2)C3)ccc1OC1CCCC1 (centres undefined)
active: MDA-MB-435 melanoma 0.812%
inactive: BT-549 breast 16.8% | SW-620 colon 18.3% | MCF7 breast 16.8% | HCT-116 colon 18.9% | HCC-2998 colon 63.8% | KM12 colon 18.1%

COc1ccc(/C=N/OCC(O)CN2CCC(O)CC2)cc1OC1CCCC1 (centres undefined)
inactive: BT-549 breast 88.7% | MDA-MB-435 melanoma 102% | SW-620 colon 104% | MCF7 breast 94.7% | HCT-116 colon 89.6% | HCC-2998 colon 101% | KM12 colon 109%

Cc1ccc(S(=O)(=O)N2CCc3ccc(O)c4c3C2Cc2ccc3c(c2-4)OCO3)cc1 (centres undefined)
active: MDA-MB-435 melanoma -4.03% | HCC-2998 colon -25.8%
inactive: T-47D breast 46% | SW-620 colon 37.2% | MCF7 breast 20.6% | HCT-116 colon 13% | KM12 colon 12.5%

OB(O)c1ccccc1
inactive: BT-549 breast 96.2% | MDA-MB-435 melanoma 109% | SW-620 colon 108% | MCF7 breast 111% | HCT-116 colon 108% | HCC-2998 colon 109% | KM12 colon 107%

Cc1c(C(=O)Nc2nc(-c3ccccc3)cs2)nnn1-c1ccccc1Br
inactive: BT-549 breast 35.5% [50 µM] | MDA-MB-435 melanoma 20.1% [50 µM] | SW-620 colon 61% [50 µM] | MCF7 breast 19% [50 µM] | HCT-116 colon 32.6% [50 µM] | HCC-2998 colon 72.7% [50 µM] | KM12 colon 36.3% [50 µM]

Cc1cc(C)c(S(=O)O)c(C)c1
inactive: BT-549 breast 104% | MDA-MB-435 melanoma 103% | SW-620 colon 103% | MCF7 breast 109% | HCT-116 colon 109% | HCC-2998 colon 110% | KM12 colon 112%

CCCCCCCC/C=C\CCCCCCCCOc1cccc(CC(=O)NCC[N+]2(C)CCCCC2)c1
inactive: BT-549 breast 95.3% | MDA-MB-435 melanoma 82.1% | SW-620 colon 59.7% | MCF7 breast 75.7% | HCT-116 colon 71.5% | HCC-2998 colon 67.9% | KM12 colon 43.6%

Cc1ccccc1-n1nnc(C(=O)Nc2ccc(-c3ccccc3)cn2)c1C
inactive: BT-549 breast 50.7% [50 µM] | MDA-MB-435 melanoma 23.8% [50 µM] | SW-620 colon 69.3% [50 µM] | MCF7 breast 24.3% [50 µM] | HCT-116 colon 31.3% [50 µM] | HCC-2998 colon 73.9% [50 µM] | KM12 colon 53% [50 µM]

Cn1c2ccc(Cl)cc2c2nn(C(=O)c3ccccc3)c(=O)nc21
inactive: BT-549 breast 122% | MDA-MB-435 melanoma 111% | SW-620 colon 99.3% | MCF7 breast 94.7% | HCT-116 colon 104% | HCC-2998 colon 111% | KM12 colon 106%

O=c1c2c(=NCCN3CCCC3)cc3c(=O)n(CCCN4CCOCC4)c(=O)c4c(-c5ccc(CN6CCCC6)cc5)cc(c(O)n1CCCN1CCOCC1)c2c4-3
active: BT-549 breast -50.9% | MDA-MB-435 melanoma -90.1% | SW-620 colon -45.2% | MCF7 breast -34.8% | HCT-116 colon -23.8% | HCC-2998 colon -63.7% | KM12 colon -47.7%

Cc1ccc(S(=O)(=O)N2CCc3ccc(O)c4c3C2Cc2cc(Cl)ccc2-4)cc1 (centres undefined)
active: MDA-MB-435 melanoma 8.9%
inactive: T-47D breast 65.4% | SW-620 colon 33.1% | MCF7 breast 23.3% | HCT-116 colon 70.9% | KM12 colon 30.8%

COc1ccc(C2=NOC(CC(=O)N(CCO)CCO)C2)cc1OC1CCCC1 (centres undefined)
inactive: BT-549 breast 95.5% | MDA-MB-435 melanoma 104% | SW-620 colon 97.7% | MCF7 breast 95.2% | HCT-116 colon 79.6% | HCC-2998 colon 103% | KM12 colon 103%

COc1cc(-c2nc(SC(C)C)nc(Nc3cccc(C)c3)c2C#N)cc(OC)c1OC
inactive: BT-549 breast 107% | MDA-MB-435 melanoma 107% | SW-620 colon 109% | MCF7 breast 98.1% | HCT-116 colon 115% | HCC-2998 colon 116% | KM12 colon 110%

COc1cc(CNCCCN2C(=O)c3ccc4c5c(ccc(c35)C2=O)C(=O)N(CCCNCc2cc(OC)c(OC)c(OC)c2)C4=O)cc(OC)c1OC
active: T-47D breast -56.9% | MDA-MB-435 melanoma -71.5% | SW-620 colon -69.8% | MCF7 breast -58.1% | HCT-116 colon -61.8% | HCC-2998 colon -92.4% | KM12 colon -86.9%

Nc1cc2[nH]c(=O)c3ccccc3c2cc1Br
inactive: T-47D breast 20.6% | MDA-MB-435 melanoma 95.3% | SW-620 colon 82.9% | HCT-116 colon 77% | HCC-2998 colon 69.5% | KM12 colon 78.9%

C=C1CC[C@@H]2[C@@](C)(CCC[C@]2(C)C(=O)O)[C@@H]1CC[C@H](CO)CCO
inactive: T-47D breast 90.5% | MDA-MB-435 melanoma 109% | SW-620 colon 114% | MCF7 breast 101% | HCT-116 colon 107% | HCC-2998 colon 108% | KM12 colon 102%

Nc1cccc2c(=S)c3ccccc3[nH]c12
inactive: BT-549 breast 102% | MDA-MB-435 melanoma 106% | SW-620 colon 92.6% | MCF7 breast 85.6% | HCT-116 colon 93.4% | HCC-2998 colon 106% | KM12 colon 102%

COc1ccc(/C=C/C(=O)N2CCC(O)CC2)cc1OC1CCCC1
inactive: BT-549 breast 117% | MDA-MB-435 melanoma 103% | SW-620 colon 106% | MCF7 breast 95.4% | HCT-116 colon 106% | HCC-2998 colon 111% | KM12 colon 105%

COc1cc(/C=C/C(=O)CC(=O)/C=C/c2cc(Br)c(OC)c(OC)c2)cc(Br)c1OC
inactive: T-47D breast 83.7% | MDA-MB-435 melanoma 101% | SW-620 colon 114% | MCF7 breast 97.4% | HCT-116 colon 98.3% | KM12 colon 103%
